Measured values published in PubChem BioAssay (EPA / NIEHS).
Records with an inconclusive call do not appear. The source made the active and inactive calls. The calls were made as follows: active = hit-call score of the fitted dose curve at least 0.9, where 1 is the maximum; inconclusive = response in the unintended direction; inactive = score below 0.9.

molecular target: mouse Estrogen Receptor alpha (Era), Esr1 (gene 13982) (UniProt P19785); experiment: NVS_NR_mERa: NovaScreen (NVS) Nuclear Receptor Binding Assay for mouse Estrogen Receptor alpha (Era) (AID 2283378);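 also: hit means loss of bound radioligand signal relative to DMSO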
Method: NVS_NR_mERa is a biochemical, single-readout assay that uses extracted gene-proteins in a cell-free assay. Measurements were taken 18 hours after chemical dosing in a 96-well plate.NVS_NR_mERa is one of one assay component(s) measured or calculated from the NVS_NR_mERa assay. It is designed to make measurements of radioligand binding, a form of binding reporter, as detected with scintillation counting signals by Filter-based radiodetection technology.Data from the assay component NVS_NR_mERa was analyzed into 1 assay endpoint. This assay endpoint, NVS_NR_mERa, was analyzed in the positive analysis fitting direction relative to DMSO as the negative control and baseline of activity. Using a type of binding reporter, loss-of-signal activity can be used to understand changes in the binding as they relate to the gene Esr1. Furthermore, this assay endpoint can be referred to as a primary readout, because the performed assay has only produced 1 assay endpoint. To generalize the intended target to other relatable targets, this assay endpoint is annotated to the nuclear receptor intended target family, where the subfamily is steroidal.
Binding assays used specific radioligands (tritiated, iodinated) with non-radioactive competitive displacement ligands in agonist or antagonist protocols (as indicated) and various reference compounds and inhibitors to titrate specific binding to receptors and transporters. Most enzyme assays (CYPs, kinases, phosphatases, proteases, HDACs) used recombinant protein and specific substrates (fluorescence mostly, some colorimetric and radioactive) and inhibitors, followed by a biochemical separation of substrate and product. All assays for the biochemical HTS were initially run in duplicate at a single concentration (10 uM for CYP450 assays and 25 uM for all others). […] Each assay was run with positive and negative controls, and concurrent controls on every plate. The follow-up (secondary) screen tested active chemical-pairs in concentration series, as well as a few additional assays not tested in the primary screen, some selected negative inactives, and several cases re-run in the concentration series for confirmatory purposes.

mouse Estrogen Receptor alpha (Era), Esr1 (gene 13982), sequence (P19785 whole entry, looked up): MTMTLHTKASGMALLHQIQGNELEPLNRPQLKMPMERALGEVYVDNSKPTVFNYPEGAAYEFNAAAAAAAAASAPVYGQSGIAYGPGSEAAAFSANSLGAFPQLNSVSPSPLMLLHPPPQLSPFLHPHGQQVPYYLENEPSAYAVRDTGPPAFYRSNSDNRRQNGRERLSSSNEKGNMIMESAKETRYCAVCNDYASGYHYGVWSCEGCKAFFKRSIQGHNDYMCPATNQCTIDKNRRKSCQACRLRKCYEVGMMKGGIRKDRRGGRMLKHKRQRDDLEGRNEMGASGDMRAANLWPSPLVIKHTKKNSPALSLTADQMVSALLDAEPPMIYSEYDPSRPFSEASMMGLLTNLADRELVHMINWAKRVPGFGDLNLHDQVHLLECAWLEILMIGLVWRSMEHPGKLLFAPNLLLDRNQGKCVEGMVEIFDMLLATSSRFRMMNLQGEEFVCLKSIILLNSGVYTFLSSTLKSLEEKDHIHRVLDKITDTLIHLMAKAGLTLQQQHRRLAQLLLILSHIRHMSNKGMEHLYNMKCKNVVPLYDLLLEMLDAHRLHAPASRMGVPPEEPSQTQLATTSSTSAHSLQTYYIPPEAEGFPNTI

Compound	AC50	outcome
Cc1ccc(O)c(-n2nc3ccccc3n2)c1	6.65 µM (active)	–
CCCCCCCC/C=C\CCCCCCCC(=O)N(C)CC(=O)O	–	inactive
O=C1C=CC(=O)N1c1ccccc1	–	inactive
CCCCCCCCCc1ccc(OCCO)cc1	–	inactive
CC(C)(C)c1cc(CCC(=O)OCC(COC(=O)CCc2cc(C(C)(C)C)c(O)c(C(C)(C)C)c2)(COC(=O)CCc2cc(C(C)(C)C)c(O)c(C(C)(C)C)c2)COC(=O)CCc2cc(C(C)(C)C)c(O)c(C(C)(C)C)c2)cc(C(C)(C)C)c1O	–	inactive
O=C(c1ccccc1)c1ccc(O)cc1O	1.22 µM (active)	–
CCCCCCCCCCCCCC[P+](CCCC)(CCCC)CCCC	–	inactive
COCCOCCC[Si](C)(O[Si](C)(C)C)O[Si](C)(C)C	–	inactive
CCCCCCCCn1sc(Cl)c(Cl)c1=O	25 µM (active)	–
CCCCCCCCCCCCC[N+](C)(C)Cc1ccccc1	8.86 µM (active)	–
CCC(Cc1c(I)cc(I)c(N)c1I)C(=O)O (configuration not stated)	–	inactive
CCN=c1cc2oc3cc(NCC)c(C)cc3c(-c3ccccc3C(=O)OCC)c-2cc1C	25 µM (active)	–
